Data: PubChem BioAssay AID588742 (Southern Research Specialized Biocontainment Screening …, 2011)
The campaign covered roughly 1,800 compounds. About 410 (23%) were called active. Not all results are given here. Results with a measured potency or affinity are listed apart. Unmarked numbers belong to inactive results. How the calls were made is not given here.

assay: Vero cell cytotoxicity, cytotoxicity control for flavivirus capping enzyme inhibitors (AID 588742); conditions: Vero cells viability, cytotoxicity counter-screen; series mostly up to 40 µM; viability: at the top concentration

SMILES	viability
CN(C)c1c([N+](=O)[O-])cc(N2C(=O)C=CC2=O)cc1[N+](=O)[O-]	100%
CCOc1ccc(/C=C2\SC(=S)N(NS(=O)(=O)c3ccccc3)C2=O)cc1OC	95.8%
O=C(CCN1C(=O)S/C(=C/c2ccccc2)C1=O)Nc1ccc(O)c(C(=O)O)c1	100%
COc1ccc(OC)c(-n2c(-c3ccc(O)cc3O)n[nH]c2=S)c1	108%
COC(=O)c1sc(-c2ccc(C(C)(C)C)cc2)cc1NC(=O)c1ccccc1C(=O)O	84%
Cc1sc(NC(=O)C2CCCCC2C(=O)O)c(C(N)=O)c1-c1ccc(C(C)(C)C)cc1 (stereo not given)	98.8%
Cc1sc(NC(=O)C2CCCCC2C(=O)O)c(C(N)=O)c1-c1ccc(C(C)C)cc1 (stereo not given)	97.5%
O=C(O)CN1C(=O)/C(=C\c2cc(Br)ccc2OCc2ccccc2Cl)SC1=S	86.5%
Oc1cc(CNCc2ccccc2)c(O)cc1CNCc1ccccc1	91.2%
O=C(O)CN1C(=O)/C(=C\c2cccc(OCc3ccc(Cl)cc3)c2)SC1=S	89.3%
O=[N+]([O-])c1ccc(N/N=C2/CCCCC2c2ccccn2)c([N+](=O)[O-])c1 (stereo not given)	91.9%
CCCc1nc2nc(C)c(NS(=O)(=O)c3ccc(C4CCCCC4)cc3)c(=O)n2[nH]1	103%
COc1ccc(OC)c(N2C(=O)C(Cl)=C(N3CCOCC3)C2=O)c1	110%
COc1ccc(Cl)cc1/C=C1/C(=O)ON=C1C	93.8%
CN1c2ccccc2C(C)(C)C12C=Nc1c(ccc3ccccc13)O2 (stereo not given)	92.2%
O=C(COC(=O)c1ccc(NS(=O)(=O)c2cccs2)cc1O)NC1CCCCC1	87.3%
O=C1CCCc2cc(S(=O)(=O)N3CCC(C(=O)NCc4ccccc4)CC3)ccc2N1	96.7%
COC/C=C/C1=CC2=CC(=O)C(C)(OC(=O)c3cnc4ccccc4n3)C(=O)C2=CN1C1CC1 (stereo not given)	93.5%
C=CCN1C=C2C(=O)C(C)(OC(=O)c3cnc4ccccc4n3)C(=O)C=C2C=C1/C=C/COC (stereo not given)	107%
CCc1ccccc1N1C(=O)C(Cl)=C(N2CCOCC2)C1=O	89.8%
Cc1ccccc1N1C(=O)C(Cl)=C(N2CCOCC2)C1=O	90.7%
Cc1ccc(Nc2cc(C)c(O)c(C)c2)cc1	92.6%

SMILES	viability
Cc1ccc(S(=O)(=O)Nc2nc3ccccc3nc2NCc2ccco2)cc1	105%
CC(C)C[C@H]1CN=C(Nc2ccccc2)N1CC(C)C	96.1%
Cc1ccc(OCC(=O)c2ccc(Cl)s2)c([N+](=O)[O-])n1	95.8%
CCOc1ccc2c(c1)C(C)=CC(C)(C)N2C(=O)Nc1ccccc1	99.6%
CN1C(=O)/C(=C/c2cccc([N+](=O)[O-])c2)C(=O)N1c1ccccc1	99.7%
O=c1[nH]c(/C=C/c2cccc([N+](=O)[O-])c2)c([N+](=O)[O-])c(=O)[nH]1	103%
Cc1cc(C)cc(NC(=S)N(Cc2ccc(Cl)cc2)Cc2ccc(C(=O)O)cc2)c1	86.2%
CSC1=C(C#N)C(=O)NC(c2ccccc2O)S1 (stereo not given)	102%
Cc1ccc(OCc2ccc(C(=O)Nc3nccs3)o2)cc1C	103%
CCn1c(C)[n+](CCCS(=O)(=O)[O-])c2cc(Cl)c(Cl)cc21	106%
O=S(=O)(O)c1cccc2cccc(Nc3ccccc3)c12	93.8%
COc1ccc(/C=C2/SC(=S)N(NS(=O)(=O)c3ccc(C)cc3)C2=O)cc1	96.9%
CCC(COC)Oc1cc(NCc2ccccc2)c2ncn(C(C)C)c2c1 (stereo not given)	85.8%
CCCCC1=CC2=C(c3ccco3)C(=O)C(C)(OC(=O)c3ccc(OC)cc3)C(=O)C2=CN1CC1CC1 (stereo not given)	83.4%
Cc1[nH]n(-c2ccccc2)c(=O)c1C(c1cccc([N+](=O)[O-])c1)c1c(C)[nH]n(-c2ccccc2)c1=O	85.4%
Cc1cc(SCC(=O)c2cccc([N+](=O)[O-])c2)nc(=O)[nH]1	97.7%
O=c1nc(/C=C/c2cc([N+](=O)[O-])ccc2Cl)cc(C(F)(F)F)[nH]1	103% [at 20 µM]
Cc1ccc(S(=O)(=O)NN2C(=O)/C(=C/c3cccs3)SC2=S)cc1	98.3%
CC1=NN(c2ccccc2)C(=O)C1=Cc1ccccc1	104%
COc1cc(NC(=O)c2ccco2)c(OC)cc1NC(=O)CCC(=O)Nc1cc(C)ccc1C	101%
COc1cc(/C=C2/SC(=S)N(CC(=O)O)C2=O)ccc1OCC(=O)Nc1ccc(C)c(C)c1	97.2%
CCOC(=O)/C(=C\c1cn(C)c2ccccc12)[N+](=O)[O-]	95.5%

SMILES	viability
CCOc1cc(/C=C2\C(=O)ON=C2c2ccccc2)ccc1OC	103%
O=C1C(Cl)=C(N2CCOCC2)C(=O)N1c1ccccc1	94.5%
Cc1cc(NS(=O)(=O)c2ccc(Nc3nc(-c4sc(N)nc4C)cs3)cc2)no1	95.2%
CCc1sc(C(C2C(=O)CC(C)(C)CC2=O)C2C(=O)CC(C)(C)CC2=O)cc1[N+](=O)[O-]	97%
Cc1ccc(CNC(=O)CSc2n[nH]c(N)n2)cc1	94.2%
CCCCC(NC(=O)Cc1c(C)c2cc3c(-c4ccccc4)coc3c(C)c2oc1=O)C(=O)O (stereo not given)	94.3%
Oc1ccc(N=Nc2ccccc2-c2nn[nH]n2)c(O)c1	98.7%
CC(C)OP(=O)(OC(C)C)C1(NS(=O)(=O)c2ccc(Cl)cc2)C=C(Cl)C(=O)C(Cl)=C1	89.6%
CC1=NN(c2ccc(Br)cc2)C(=O)/C1=C/c1ccc(-c2ccccc2C(=O)O)o1	96.6%
Cc1ccccc1-c1ncc(CN2CCN(C3CCCCC3)C(CCO)C2)cn1 (stereo not given)	105%
CC1(C)Cc2c(C#N)c(N)sc(=S)c2CS1	91.3%
COc1ccc(N2C(=O)C3CCCN3C2c2cccc(Br)c2)cc1 (stereo not given)	101%
O=C(CCc1ccc(S(=O)(=O)N2CCOCC2)cc1)N/N=C/c1ccc(O)c(O)c1O	102%
O=[N+]([O-])c1ccc(N/N=C/c2ccc(O)c(O)c2O)c(S(=O)(=O)N2CCOCC2)c1	93.6%
Oc1ccc2ccccc2c1C=NC12CN3CCN(CN(C3)C1)C2	95.7%
O=C(O)c1ccc(N(c2ccccc2)c2ccccc2)cc1	96%
CCN(CC)c1ccc(SS(=O)(=O)O)cc1	90.7%
COc1ccccc1CNC(=O)CN1C(=O)N(C)C2(CCCCC2)C1=O	106%
O=c1[nH]n2c(=O)c3c([nH]c2c1N=Nc1cccc(Cl)c1)CCCC3	107%
CC(C)CSC1=NSC2=NC(=O)/C(=C\c3ccccc3)C(=N)N12	90.5%
Nc1ccc(N2CCOCC2)c2nonc12	92.8%
O=C(O)c1cccc(NC2=C(Cl)C(=O)c3ccccc3C2=O)c1	89.2%

SMILES	viability
Cc1ccccc1SCC(=O)OCC(=O)Nc1ccc(N(C)C)cc1	101%
CN(C)c1ccc(NC(=O)CCCc2ccccc2)cc1	100%
O=C(O)c1ccc(COc2ccccc2C=C2C(=O)c3ccccc3C2=O)cc1	90.2%
CC(=O)N(C(C)=O)N1C(=O)C2C3c4ccccc4C(c4ccccc43)C2C1=O (stereo not given)	105%
O=C(CN1C(=O)/C(=C2\SC(=S)N(CCS(=O)(=O)O)C2=O)c2ccccc21)Nc1cccc(Br)c1	94.1%
O=C1/C(=C/c2cccc(F)c2)SC(=S)N1NS(=O)(=O)c1ccccc1	99.2%
CCNc1sc(C(=O)c2cccs2)c(N)c1C#N	95.9%
CC(C)CN1C(=O)/C(=C/c2ccco2)NC1=S	95.4%
Cc1cccc(OC(C)C(=O)OCC(=O)Nc2sccc2C(N)=O)c1 (stereo not given)	101%
CC(=O)C1CCC2C3CCC4=CC(=O)CCC4(C)C3(Br)C(=O)CC12C (stereo not given)	90.9%
COC(=O)CCC(=O)OC1(C)C(=O)C2=CN(Cc3ccccc3)C(c3ccc(OC)cc3)=CC2=C(Br)C1=O (stereo not given)	102%
O=c1c([N+](=O)[O-])c(O)c2ccccc2n1Cc1ccccc1	102%
Nc1nc(N=Nc2ccc(O)cc2)cc(=O)[nH]1	99.2%
Cc1cc(C(=O)O)ccc1-c1ccc(/C=C2\NC(=O)N(Cc3ccc(F)cc3)C2=O)o1	83.7%
CCS(=O)(=O)c1nc(S(=O)(=O)c2ccc(Cl)cc2)c(N2CCC(O)CC2)s1	98.7%
O=C1C2C3CCCC3=C3CCCC3C2C(=O)N1c1cccc(Cl)c1 (stereo not given)	101%
O=C(O)c1cccc(Nc2nc3ccccc3nc2NS(=O)(=O)c2cccs2)c1	96.3%
Cc1ccc(N2NC(=O)/C(=C/c3ccc(-c4ccc(Cl)c(C(=O)O)c4)o3)C2=O)cc1C	95%
O=C1C(Cl)=C(Oc2ccccc2)C(=O)c2ccccc21	85.8%
COc1cccc(/C=C2\C(=O)C(=O)c3ccccc32)c1	97.9%
CC(=O)OCC1=C(C(=O)O)N2C(=O)C(NC(=O)c3ccc(COc4cccc(Cl)c4Cl)o3)C2SC1 (stereo not given)	111%
O=C(NCCCN1CCOCC1)c1ccc(NS(=O)(=O)c2ccccc2)cc1	104%

SMILES	viability
O=C(c1c(F)cccc1F)N1CCCC1	101%
Oc1ccc(/C=N/Nc2ccc(Cl)nn2)c(O)c1O	96%
C#CCOc1ccc(/C=C2/C(=O)N(c3ccc(S(N)(=O)=O)cc3)N=C2C)cc1OC	97.6%
O=C(CCN1C(=O)/C(=C\c2ccccc2F)SC1=S)Nc1ccc(C(=O)O)c(O)c1	109%
COC(=O)c1sc(N2C(=O)C(O)=C(C(=O)c3ccc(C)o3)C2c2ccc([N+](=O)[O-])cc2)nc1C (stereo not given)	97%
CC[n+]1c(/C=C2\C=C(C)CC(C)(C)C2)sc2ccccc21	86.9%
O=C(O)c1cccc(N2C(=O)c3cc([N+](=O)[O-])cc4cc([N+](=O)[O-])cc(c34)C2=O)c1	97.3%
CC1=NN(c2ccccc2)C(=O)/C1=C\c1ccc(Oc2ccc([N+](=O)[O-])cc2[N+](=O)[O-])cc1	94.5%
O=C(c1cccc(S(=O)(=O)N2CCOCC2)c1)N(Cc1ccc(F)cc1)Cc1ccco1	88.5%
Cc1ccc(C2/C(=C(/O)c3ccc(Br)cc3)C(=O)C(=O)N2Cc2ccco2)o1 (stereo not given)	103%
CCc1ccc([C@@H]2CC=C(C(=O)O)[C@H](c3ccc(C)cc3)N2S(=O)(=O)c2ccc(C)cc2)cc1	82.7%
O=C(O)/C=C/C(=O)c1c(-c2ccccc2)[nH]c2ccccc12	94%
CCc1ccc(NC(=O)C2=CC=CN3CCS(=O)(=O)N=C23)cc1	101%
Cc1noc(NS(=O)(=O)c2ccc(NC(=O)c3ccccc3NS(=O)(=O)c3ccc(F)c(F)c3)cc2)c1C	100%
O=C1C(Cl)=C(N2CCOCC2)C(=O)N1c1ccc(Br)cc1	101%
Cc1ccc(C)c(OCC(=O)NCC2COc3ccccc3O2)c1 (stereo not given)	89.8%
COc1nc(OC)nc(N2CCC(C(=O)NC3CC3)CC2)n1	95.8%
O=C(O)CN1C(=O)/C(=C\c2cc(Br)ccc2OCc2ccc(Cl)cc2)SC1=S	92.4%
O=C(O)CCN1C(=O)/C(=C\c2cccc(Oc3ccccc3)c2)SC1=S	107%
COc1cc(/C=C2/S/C(=N/S(=O)(=O)c3ccccc3)NC2=O)c([N+](=O)[O-])cc1OC	101%
O=C1OC(c2ccccc2)(c2cc(Br)c(O)c(Br)c2)c2ccccc21 (stereo not given)	111%
O=C(O)C(Cc1ccccc1)N1C(=O)c2c(Cl)c(Cl)c(Cl)c(Cl)c2C1=O (stereo not given)	122%
